Source: PubChem BioAssay
The source made the active and inactive calls. Unless noted, no rule for the calls is given here.

How the values were obtained:
[1] = anti-His antibody binders, primary screen, artefact control for SMM control protein annotation, biochemical, small-molecule microarray, 635 nm fluorescence (AID 1128); conditions: anti-His Alexa647 antibody binding, higher = more signal;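 also: score merges feature fluorescence with signal-to-noise for each printed compound spot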
[2] = test system: Human papillomavirus type 1a E7 protein (residues 1-88); assay: HPV1a E7 small-molecule binders, primary screen, biochemical, small-molecule microarray, residues 1-88, 635 nm (AID 1129); conditions: small-molecule microarray binding, fluorescence 635 nm; higher = more signal
[3] = biological target: Focal adhesion kinase 1 (Homo sapiens) (UniProt Q05397); assay: small-molecule microarray binders of FAK, primary screen, biochemical, 635/667 nm fluorescence, BSA, DTT (AID 1130); conditions: PTK2 binding, 635 nm fluorescence, higher = more signal;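 also: composite of spot emission at 667 nm and signal to noise over triplicate slides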
Chain of Focal adhesion kinase 1 (Homo sapiens) (Q05397 whole entry, looked up): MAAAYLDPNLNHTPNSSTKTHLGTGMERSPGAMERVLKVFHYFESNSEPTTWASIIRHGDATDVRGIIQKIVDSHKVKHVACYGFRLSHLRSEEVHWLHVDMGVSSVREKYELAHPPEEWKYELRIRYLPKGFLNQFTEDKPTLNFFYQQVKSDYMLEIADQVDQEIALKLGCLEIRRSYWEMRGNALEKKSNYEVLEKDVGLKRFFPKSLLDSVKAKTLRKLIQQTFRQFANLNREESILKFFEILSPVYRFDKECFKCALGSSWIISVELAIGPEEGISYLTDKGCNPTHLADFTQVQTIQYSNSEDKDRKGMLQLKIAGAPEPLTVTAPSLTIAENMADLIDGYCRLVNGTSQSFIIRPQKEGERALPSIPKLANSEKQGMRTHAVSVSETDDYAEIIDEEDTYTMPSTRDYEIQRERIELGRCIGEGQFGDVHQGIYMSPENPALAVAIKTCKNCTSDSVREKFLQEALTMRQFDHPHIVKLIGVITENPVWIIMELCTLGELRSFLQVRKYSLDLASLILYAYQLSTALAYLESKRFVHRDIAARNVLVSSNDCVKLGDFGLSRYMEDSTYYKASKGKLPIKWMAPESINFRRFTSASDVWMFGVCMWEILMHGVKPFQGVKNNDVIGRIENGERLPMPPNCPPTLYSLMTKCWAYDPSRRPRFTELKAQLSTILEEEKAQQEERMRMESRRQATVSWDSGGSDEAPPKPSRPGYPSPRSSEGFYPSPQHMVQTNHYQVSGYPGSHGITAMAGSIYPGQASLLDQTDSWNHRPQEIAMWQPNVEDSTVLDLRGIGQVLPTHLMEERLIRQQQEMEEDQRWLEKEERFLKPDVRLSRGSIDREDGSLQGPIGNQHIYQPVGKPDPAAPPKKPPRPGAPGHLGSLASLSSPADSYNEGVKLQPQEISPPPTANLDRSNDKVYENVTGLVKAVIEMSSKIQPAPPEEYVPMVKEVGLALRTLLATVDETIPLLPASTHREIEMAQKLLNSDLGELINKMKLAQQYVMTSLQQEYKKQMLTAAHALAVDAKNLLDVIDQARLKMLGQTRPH

[4] = test system: Fibrinogen (Alexa647-labelled); assay: fibrinogen binders on compound microarrays, profiling panel, artefact control for SMM control-protein annotation, biochemical, small-molecule microarray, 635/667 nm fluorescence (AID 1131); conditions: fibrinogen-A647 binding fluorescence, higher = more signal;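 also: z-score merges 667 nm fluorescence with per-spot signal-to-noise over triplicate slides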
[5] = biological target: Follistatin (Homo sapiens) (UniProt P19883); assay: follistatin binders on small-molecule microarrays, primary screen, biochemical, small-molecule microarray, 635/667 nm fluorescence (AID 1132); conditions: FST binding, 635 nm fluorescence, higher = more signal
Chain of Follistatin (Homo sapiens) (P19883 whole entry, looked up): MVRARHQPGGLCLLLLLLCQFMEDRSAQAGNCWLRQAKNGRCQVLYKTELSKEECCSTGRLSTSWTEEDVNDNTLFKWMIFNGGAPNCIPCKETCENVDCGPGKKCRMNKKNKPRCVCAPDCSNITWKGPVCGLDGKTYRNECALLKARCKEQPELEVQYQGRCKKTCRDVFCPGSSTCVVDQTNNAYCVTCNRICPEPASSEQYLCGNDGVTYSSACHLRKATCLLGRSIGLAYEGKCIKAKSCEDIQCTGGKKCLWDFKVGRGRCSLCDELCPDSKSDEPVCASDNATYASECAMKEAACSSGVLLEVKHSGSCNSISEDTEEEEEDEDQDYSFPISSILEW

[6] = biological target: Fibroblast growth factor 2 (Homo sapiens) (UniProt P09038); assay: FGF2 binders on small-molecule microarrays, primary screen, biochemical, small-molecule microarray, 635/667 nm fluorescence (AID 1133); conditions: small-molecule microarray binding, FGF2, fluorescence 635/667; higher = more signal
Chain of Fibroblast growth factor 2 (Homo sapiens) (P09038 whole entry, looked up): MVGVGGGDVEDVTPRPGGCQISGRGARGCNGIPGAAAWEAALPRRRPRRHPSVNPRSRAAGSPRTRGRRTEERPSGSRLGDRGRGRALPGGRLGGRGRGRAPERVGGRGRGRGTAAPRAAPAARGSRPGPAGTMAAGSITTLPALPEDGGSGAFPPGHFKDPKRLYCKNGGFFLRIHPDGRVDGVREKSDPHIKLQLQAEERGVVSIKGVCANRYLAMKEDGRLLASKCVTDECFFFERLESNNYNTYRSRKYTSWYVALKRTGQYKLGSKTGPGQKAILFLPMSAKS

[7] = mitochondrial membrane potential change in A549 cells, profiling panel, cell-based, JC-1 fluorescence, basal, 24 h, 100 nL (AID 1138); conditions: higher = more signal;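 also: A549 lung adenocarcinoma cells under basal conditions with no added stimulus; test concentration not given here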
[8] = test system: Lefty1; assay: Lefty1 binders on small-molecule microarrays, primary screen, biochemical, small-molecule microarray, 635/667 nm fluorescence (AID 1139); conditions: small-molecule microarray binding, fluorescence 635/667; higher = more signal
[9] = test system: wheat germ agglutinin (Triticum aestivum), Alexa647-labelled; assay: wheat germ agglutinin binders on compound microarrays, profiling panel, artefact control for SMM control-protein annotation, biochemical, small-molecule microarray, 635/667 nm fluorescence (AID 1140); conditions: WGA-A647 binding, 635 nm fluorescence, higher = more signal;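 also: score merges 667 nm feature emission with signal to noise over triplicate slides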
[10] = biological target: Luciferin 4-monooxygenase (Photinus pyralis) (UniProt P08659); assay: firefly luciferase enzyme inhibitors, primary screen, biochemical, luminescence, purified enzyme, 2006 set (AID 1141); conditions: SteadyGlo luminescence, 30 min, higher = more signal, called active from +8 up or from −8 down;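 also: cell-free assay with purified firefly luciferase at 100 ng per well in PBS; test concentration not given here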
Chain of Luciferin 4-monooxygenase (Photinus pyralis) (P08659 whole entry, looked up): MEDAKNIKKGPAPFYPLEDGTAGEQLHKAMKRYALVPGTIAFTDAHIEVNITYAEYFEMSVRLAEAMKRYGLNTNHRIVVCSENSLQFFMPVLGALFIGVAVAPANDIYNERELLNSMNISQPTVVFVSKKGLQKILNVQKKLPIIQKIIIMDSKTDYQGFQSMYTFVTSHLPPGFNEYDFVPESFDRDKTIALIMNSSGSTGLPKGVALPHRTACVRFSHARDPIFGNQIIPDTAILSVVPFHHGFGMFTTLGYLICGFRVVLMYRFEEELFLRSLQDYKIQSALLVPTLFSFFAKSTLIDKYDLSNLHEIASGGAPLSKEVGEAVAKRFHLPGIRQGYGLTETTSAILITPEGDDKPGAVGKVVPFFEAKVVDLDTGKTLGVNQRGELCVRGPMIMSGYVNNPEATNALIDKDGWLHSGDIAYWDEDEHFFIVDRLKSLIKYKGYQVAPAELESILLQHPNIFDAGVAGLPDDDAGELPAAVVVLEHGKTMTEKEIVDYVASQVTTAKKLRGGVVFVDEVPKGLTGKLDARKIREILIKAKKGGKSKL

[11] = test system: Wnt5a (protein binding on small-molecule microarray); assay: Wnt5a binders on small-molecule microarray, primary screen, biophysical, 635/667 nm fluorescence (AID 1142); conditions: 635 nm fluorescence, higher = more signal;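 also: fluorescence read at 667 nm with signal to noise per printed feature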
[12] = cell viability in Huh7 cells, primary screen, cytotoxicity control for HCV replication inhibitor project, CellTiter-Glo luminescence, basal, 48 h (AID 1143); conditions: Huh7 HCV replicon, higher = more signal, called active from +8 up or from −8 down;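 also: Huh7 hepatoma cells carrying a hepatitis C replication reporter with no stimulus; test concentration not given here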
[13] = P. aeruginosa biofilm formation inhibitors, primary screen, PAO1 strain, BacTiter-Glo luminescence, LB-PBS (AID 1144); conditions: 12 h, higher = more signal
[14] = CREB reporter modulators without forskolin, primary screen, cell-based, PC12, CRE-LacZ reporter, unstimulated (AID 1145); conditions: no forskolin, luminescence, 4.5 h, higher = more signal, called active from +8 up or from −8 down
[15] = CREB reporter modulators under forskolin, primary screen, cell-based, PC12, CRE-LacZ reporter, forskolin-stimulated (AID 1146); conditions: luminescence, 4.5 h, higher = more signal, called active from +8 up or from −8 down;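 also: PC12 cells with 6xCRE LacZ reporter stimulated by forskolin 10 µM; beta-galactosidase reporter signal reflecting CREB driven transcription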
[16] = biological target: Streptavidin (Streptomyces avidinii) (UniProt P22629); assay: streptavidin binders on small-molecule microarray, primary screen, artefact control for SMM compound annotation, biophysical, 635/667 nm fluorescence (AID 1147); conditions: streptavidin binding, higher = more signal;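 also: signal reflects streptavidin binding to arrayed compounds as a control protein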
Chain of Streptavidin (Streptomyces avidinii) (P22629 whole entry, looked up): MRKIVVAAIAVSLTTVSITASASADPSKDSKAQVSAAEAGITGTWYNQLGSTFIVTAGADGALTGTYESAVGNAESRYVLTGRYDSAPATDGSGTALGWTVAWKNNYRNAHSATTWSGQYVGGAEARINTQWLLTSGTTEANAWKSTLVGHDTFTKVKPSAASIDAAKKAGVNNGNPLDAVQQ

[17] = small-molecule binders of probe aInhba, primary screen, biochemical, small-molecule microarray, 635/667 nm fluorescence (AID 1148); conditions: higher = more signal;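 also: score merges 667nm spot fluorescence with signal-to-noise for antibody binding to printed compounds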
[18] = biological target: Torsin-1A (Homo sapiens) (UniProt O14656); assay: torsin A binders from cell lysate, primary screen, small-molecule microarray, wild-type, 635/667 nm (AID 1149); conditions: COS7 hTOR1A-WT lysate, 635 nm fluorescence, higher = more signal
Chain of Torsin-1A (Homo sapiens) (O14656 whole entry, looked up): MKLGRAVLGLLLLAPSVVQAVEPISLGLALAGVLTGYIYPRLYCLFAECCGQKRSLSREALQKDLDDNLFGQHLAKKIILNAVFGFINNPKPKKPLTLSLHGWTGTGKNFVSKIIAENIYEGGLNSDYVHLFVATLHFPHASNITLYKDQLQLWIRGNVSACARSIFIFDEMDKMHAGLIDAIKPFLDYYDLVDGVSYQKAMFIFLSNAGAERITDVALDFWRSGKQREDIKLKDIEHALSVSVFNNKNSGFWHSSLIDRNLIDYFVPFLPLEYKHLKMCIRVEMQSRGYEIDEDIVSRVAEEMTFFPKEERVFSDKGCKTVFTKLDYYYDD

[19] = biological target: Torsin-1A (Homo sapiens) (UniProt O14656); assay: small-molecule binders of mutant TOR1A in lysate, primary screen, cell lysate, small-molecule microarray, COS7 lysate, 635/667 nm fluorescence (AID 1150); conditions: COS7 hTOR1A mutant lysate, 635 nm fluorescence, higher = more signal;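 also: score pools 667 nm emission and signal to noise measuring lysate protein binding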
[20] = test system: Sonic hedgehog protein (Shh); assay: small-molecule binders of Shh protein, primary screen, biochemical, small-molecule microarray, 635/667 nm fluorescence (AID 1151); conditions: small-molecule microarray binding, 635 nm fluorescence; higher = more signal;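 also: Shh protein binding to compounds spotted on small-molecule microarray slides; score combines spot fluorescence intensity with signal-to-noise across triplicate slides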

| Compound | composite z-score [1] | composite z-score [2] | composite z-score [3] | composite z-score [4] | composite z-score [5] | composite z-score [6] | z-score [7] | composite z-score [8] | composite z-score [9] | z-score [10] | composite z-score [11] | z-score [12] | z-score [13] | z-score [14] | z-score [15] | composite z-score [16] | composite z-score [17] | composite z-score [18] | composite z-score [19] | composite z-score [20] |
| --- | --- | --- | --- | --- | --- | --- | --- | --- | --- | --- | --- | --- | --- | --- | --- | --- | --- | --- | --- | --- |
| O=C1C2C=CC(C(O)Cc3ccccc3)N(Nc3ccc([N+](=O)[O-])cc3)C2C(=O)N1c1ccccc1 (stereo not given) | 1.46 | 1.01 | 0.331 | 0.405 | 0.252 | -0.165 | -0.75 | -0.0551 | 0.245 | 1.36 (inactive) | 0.331 | -0.219 (inactive) | -0.138 (inactive) | -1.33 (inactive) | -0.0492 (inactive) | 0.355 | 0.46 | 0.187 | 0.222 | -0.166 |
| O=C(N1CCCCC1)[C@@]1(CCS(=O)(=O)c2ccccc2)N=C(c2ccc(OCCCO)cc2)O[C@H]1c1ccccc1 | 1.9 | 1.26 | 0.556 | 0.328 | 1.25 | -0.0973 | 0.216 | -0.0953 | 0.0324 | -1.32 (inactive) | 1.31 | -5.06 (inactive) | -0.725 (inactive) | 0.909 (inactive) | -0.516 (inactive) | -0.123 | -0.0112 | 1.06 | 0.623 | -0.442 |
| C=C(C)[C@@H]1CC=C(C(O)C2C=CC3C(=O)NC(=O)C3N2Nc2ccccn2)CC1 (stereo not given in full) | 2.31 | 1.15 | -0.167 | 1.02 | 1.58 | 1.92 | 0.781 | 1.75 | 0.842 | -0.332 (inactive) | 0.742 | 0.715 (inactive) | -0.555 (inactive) | -0.14 (inactive) | 0.621 (inactive) | 0.717 | 0.093 | 1.1 | 0.705 | 2.28 |
| CC(c1ccccc1)C(O)C1C=CC2C(=O)N(C)C(=O)C2N1N(c1ccccc1)c1ccccc1 (stereo not given) | 0.69 | 0.919 | 0.467 | 0.948 | -0.19 | -0.377 | 0.755 | -0.617 | 1.18 | -0.273 (inactive) | 0.156 | 0.066 (inactive) | -0.131 (inactive) | 0.443 (inactive) | 0.696 (inactive) | 0.377 | 0.153 | 0.18 | 0.426 | -0.586 |
| O=C1OCC=C[C@H]2OC34C=CCN(Cc5ccccc5)C(=O)[C@H]3N(CCO)C(=O)[C@@H]4[C@@H]12 (stereo not given in full) | -0.29 | -0.766 | -0.248 | -1.04 | -0.0764 | -1.24 | -0.0233 | 0.0323 | -0.0943 | -3.69 (inactive) | -0.744 | 0.154 (inactive) | -0.992 (inactive) | -1.31 (inactive) | -0.773 (inactive) | -1.09 | -0.307 | -2.02 | -0.768 | -0.722 |
